# From PubChem BioAssay (NCATS)
# Where “and” joins values, the source holds several entries; their conditions need not be identical. Equal values may be shown once. Inconclusive results are not listed. Some compounds were tested as several samples or in several runs, with calls that do not always agree. Unmarked numbers belong to inactive results. Calls of active or inactive are those of the source. Calls come from the whole dose curve; as a rule, active = well fitted inhibition curve with a large enough effect; inconclusive = small, poorly fitted or top-dose-only effect; inactive = flat fitted curve, though single readings scatter. *1 amine or outer side, *2 acyl side, *3 side chain or, on linkers, in order; H or OH if unused. Where a SMILES comes first, the peptide text is derived from it. Bridges are numbered along the chain shown (N, C = ends). [ ]: non-standard residue; d: D form. The star is where a group is joined. X5 = NC1=N[C@@H]([C@H](N[*:1])C(=O)[*:2])C[C@H](O)N1; ΔAla(Z-3-ureido) = NC(=O)N/C=C(\N)C(=O)O; β3hOrn = NCCC[C@H](N)CC(=O)*; Dap = NC[C@H](N)C(=O)O
# Experiments:
# [1] = Drug repurposing screens with cells derived from glioblastoma tumor samples (AID 1345199); settings: GBM patient neurospheres viability, ATP luminescence, 48 h; note: nearly all actives have a fitted effect of over 40% in size
# Outline: (§1)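 Primary testing used CD133+ neurospheres from four GBM patients, seven concentrations, 48 h exposure and ATP-based viability; confirmation added three slower-growing patient lines.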
# astro = control astrocytes; assay: as above; settings: viability, ATP luminescence, 48 h; series mostly up to 45.9 µM
# Outline: as §1
# [2] = at 45.9 µM (top of the series), tumour line B
# [3] = at 45.9 µM (top of the series), tumour line D
# [4] = at 46 µM (top of the series), tumour line A
# [5] = at 46.1 µM (top of the series), tumour line C
# [6] = at 20 µM (top of the series), tumour line C
# [7] = at 21.2 µM (top of the series), tumour line B
# [8] = at 21.2 µM (top of the series), tumour line D
# [9] = at 21.3 µM (top of the series), tumour line A
# % is set by controls: 0 for no effect and ±100 for the full control effect; potency is the fitted concentration of half-maximal effect.
SMILES,"activity, negative = cell killing [1, 2]","activity, negative = cell killing [1, 3]","activity, negative = cell killing [1, 4]","activity, negative = cell killing [1, 5]",Potency (astro),"activity, negative = cell killing [1, 6] [%]","activity, negative = cell killing [1, 7] [%]","activity, negative = cell killing [1, 8] [%]","activity, negative = cell killing [1, 9] [%]",Potency ([1]; tumour line A)
F[Si-2](F)(F)(F)(F)F,5.47%,-3.02%,-17.6%,30.2%,inactive,–,–,–,–,–
CC[C@H]1OC(=O)C[C@@H](O)[C@H](C)[C@@H](O[C@@H]2O[C@H](C)[C@@H](O[C@H]3C[C@@](C)(O)[C@@H](O)[C@H](C)O3)[C@H](N(C)C)[C@H]2O)[C@@H](CC=O)C[C@@H](C)C(=O)/C=C/C(C)=C/[C@@H]1CO[C@@H]1O[C@H](C)[C@@H](O)[C@@H](OC)[C@H]1OC,-18.4% and -8.3%,-0.155% and -17.6%,-15.7%,-3.5% and -16.4%,inactive,–,–,–,–,–
CCN(CC)C(=S)S,-1.95%,-9.18%,-29.6%,-13.5%,inactive,–,–,–,–,–
CN1C(=O)C[C@@H](C(=O)N[C@@H](Cc2cnc[nH]2)C(=O)N2CCC[C@H]2C(N)=O)NC1=O,-7.31%,-5.42%,-26.4%,-16.9%,inactive,–,–,–,–,–
C=O,-5.16%,-12.4%,-10.6%,0.841%,inactive,–,–,–,–,–
CCCCC(CC)CCC(CC(C)C)OS(=O)(=O)O (stereo not given),-14.6% and -5.66%,-13.9% and 2.49%,-21.7% and -3.22%,-16.9% and 4.88%,inactive,–,–,–,–,–
CC(=O)Oc1cc(C(F)(F)F)ccc1C(=O)O,–,–,–,–,inactive,-16.9,-19.3,-15.7,-29,–
CCCCC(O)c1ccccc1 (stereo not given),-4.84%,-15%,-44.5%,0.769%,inactive,–,–,–,–,–
CC(C)(O/N=C(\C(=O)N[C@@H]1C(=O)N2C(C(=O)[O-])=C(C[n+]3ccccc3)CS[C@H]12)c1csc(N)n1)C(=O)O,–,–,–,–,inactive,-8.81,-13.9,1.29,-19.8,–
CN[C@@H]1[C@@H](O)[C@@H](O[C@@H]2[C@@H](O)[C@H](O[C@H]3O[C@H](CN)[C@@H](O)[C@H](O)[C@H]3O)[C@@H](N)C[C@H]2NC(=O)C(O)CN)OC[C@]1(C)O (stereo not given in full),-11%,-1.91%,4.63%,1.73%,inactive,–,–,–,–,–
NCCC[C@H](N)CC(=O)N[C@H]1CNC(=O)[C@H]([C@H]2C[C@H](O)NC(N)=N2)NC(=O)/C(=C/NC(N)=O)NC(=O)[C@H](CO)NC(=O)[C@H](CO)NC1=O (β3hOrn-[Dap]SS[ΔAla(Z-3-ureido)][X5]; lactam 1-C),-0.927%,-12.2%,-14.8%,-14%,inactive,–,–,–,–,–
Nc1nc(/C(=C/CC(=O)O)C(=O)N[C@@H]2C(=O)N3C(C(=O)O)=CCS[C@H]23)cs1,-0.0909%,-11.4%,12.2%,20.6%,inactive,–,–,–,–,–
CCCC(CCC)C(=O)OC1C[C@H]2CC[C@@H](C1)[N+]2(C)C (stereo not given in full),-8.76% and -2.82%,-23.5% and -24.1%,–,-20.2%,inactive,–,–,–,–,17.8 µM (active)
CO[C@@]1(NC(=O)C2SC(=C(C(N)=O)C(=O)O)S2)C(=O)N2C(C(=O)O)=C(CSc3nnnn3C)CS[C@@H]21 (stereo not given in full),–,–,–,–,inactive,-19.2,-15.8,-10.4,-12.5,–
CCOC(=O)Oc1c(OC)cc(C(=O)O[C@@H]2C[C@@H]3CN4CCc5c([nH]c6cc(OC)ccc56)[C@H]4C[C@@H]3[C@H](C(=O)OC)[C@H]2OC)cc1OC,–,–,–,–,inactive,-3.41,-4.13,-4.51,–,5.62 µM (active)
CC(CNC(=O)c1cccnc1)NC(=O)c1cccnc1 (stereo not given),-10.6%,-9.97%,-56.9%,-14.1%,inactive,–,–,–,–,–
